In the supplement of paper PMC6607015:
Structures can show the parent of a compound that is named as a salt.

system: A431; assay: whole-cell filipin (free cholesterol) integrated intensity, Z-score; higher = more cholesterol staining; conditions: compound concentration in added solution (µM; 5 µl added to 20 µl cells): 10; 18 h
Method in brief: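 HeLa MZ or A431 cells were plated at 3,500 per well in 20 µl over 5 µl of 10 µM compound solution in duplicate 384-well imaging plates and fixed in 4% PFA after 18 h. Staining used the 6C4 anti-LBPA antibody, filipin, propidium iodide and CellTracker green, with four 20× images captured per well. MetaXpress segmentation measured integrated LBPA or filipin intensity per cell, across the whole cell or inside LBPA endosomes, and AcuityXpress normalised these into Z-scores.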

| Compound | whole-cell filipin (z-score) |
| --- | --- |
| CN1CCN(CC(=O)N2c3ccccc3C(=O)Nc3cccnc32)CC1 [Pirenzepine dihydrochloride] | -1.05 |
| O=C(O)/C=C/c1ccc(Cn2ccnc2)cc1 [Ozagrel hydrochloride] | 0.164 |
| CC(=O)[C@H]1CC[C@H]2[C@@H]3C=CC4=CC(=O)CC[C@@]4(C)[C@@H]3CC[C@]12C [Dydrogesterone] | 0.649 |
| COc1ccc2cc([C@H](C)C(=O)O)ccc2c1 [Naproxen] | -0.923 |
| CC(=O)[C@H]1CC[C@H]2[C@@H]3C[C@H](C)C4=CC(=O)CC[C@]4(C)[C@H]3[C@@H](O)C[C@]12C [Medrysone] | 0.12 |
| CCCCc1oc2ccccc2c1C(=O)c1cc(I)c(OCCN(CC)CC)c(I)c1 [Amiodarone hydrochloride] | 0.251 |
| CN(C)CCC(c1ccc(Br)cc1)c1ccccn1 (stereo not drawn) [Brompheniramine maleate] | -0.609 |
| CCN(CC)C(C)CN1c2ccccc2Sc2ccccc21 (stereo not drawn) [Ethopropazine hydrochloride] | 2.83 |
| O=C(O)c1cc(/N=N/c2ccc(S(=O)(=O)Nc3ccccn3)cc2)ccc1O [Sulfasalazine] | 0.0767 |
| CCCc1ncc(C[n+]2ccccc2C)c(N)n1 [Amprolium hydrochloride] | -0.581 |
| Cc1ncc([N+](=O)[O-])n1CC(C)O (stereo not drawn) [Secnidazole] | -0.203 |
| OC(CCN1CCCCC1)(c1ccccc1)C1CC2C=CC1C2 (stereo not drawn) [Biperiden hydrochloride] | -0.251 |
| NC12CC3CC(CC(C3)C1)C2 [Adamantamine fumarate] | -0.89 |
| OCCN1CCN(CCCN2c3ccccc3C=Cc3ccccc32)CC1 [Opipramol dihydrochloride] | 0.629 |
| COc1cc(NS(=O)(=O)c2ccc(N)cc2)ncn1 [Sulfamonomethoxine] | -0.452 |
| Cc1cc(-c2ccccc2)nnc1NCCN1CCOCC1 [Minaprine dihydrochloride] | -0.925 |
| Clc1ccc2nsnc2c1NC1=NCCN1 [Tizanidine HCl] | -0.333 |

| Compound | whole-cell filipin (z-score) |
| --- | --- |
| CN(C)CCOC(c1ccccc1)c1ccccc1 [Diphenhydramine hydrochloride] | -0.136 |
| CN(C)CCCO[C@@H]1[C@H]2OC(C)(C)O[C@H]2O[C@@H]1[C@H](O)CO [Amiprilose hydrochloride] | -0.0258 |
| NC(=O)N/N=C/c1ccc([N+](=O)[O-])o1 [Nitrofural] | -0.633 |
| N[C@@H](C(=O)N[C@@H]1C(=O)N2C(C(=O)O)=C(Cl)CS[C@H]12)c1ccccc1 [Cefaclor hydrate] | -0.722 |
| COc1ccc(C(=O)NCc2ccc(OCCN(C)C)cc2)cc1OC [Itopride] | -0.844 |
| CC1(C)O[C@@H]2C[C@H]3[C@@H]4C[C@H](F)C5=CC(=O)C=C[C@]5(C)[C@@]4(F)[C@@H](O)C[C@]3(C)[C@]2(C(=O)CO)O1 [Fluocinolone acetonide] | 0.258 |
| NCC[C@H](O)C(=O)N[C@@H]1C[C@H](N)[C@@H](O[C@H]2O[C@H](CN)[C@@H](O)[C@H](O)[C@H]2O)[C@H](O)[C@H]1O[C@H]1O[C@H](CO)[C@@H](O)[C@H](N)[C@H]1O [Amikacin hydrate] | -1.06 |
| CC(C)c1c(C(=O)Nc2ccccc2)c(-c2ccccc2)c(-c2ccc(F)cc2)n1CC[C@@H](O)C[C@@H](O)CC(=O)O [Atorvastatin] | -0.0189 |
| CCOC(=O)O[C@]1(C(=O)COC(=O)CC)CC[C@H]2[C@@H]3CCC4=CC(=O)C=C[C@]4(C)[C@H]3[C@@H](O)C[C@@]21C [Prednicarbate] | 0.46 |
| CC(=O)N[C@@H](CS)C(=O)O [Acetylcysteine] | -0.0556 |
| CCCCC(CC)CN1CN(CC(CC)CCCC)CC(C)(N)C1 (stereo not drawn) [Hexetidine] | 1.01 |
| Cc1ccc2c(c1)c1c3n2CCNC3CCC1 (stereo not drawn) [Pirlindole mesylate] | 0.654 |
| CCN1CCN(C(=O)N[C@@H](C(=O)N[C@@H]2C(=O)N3[C@@H]2SC(C)(C)[C@@H]3C(=O)O)c2ccccc2)C(=O)C1=O [Piperacillin sodium salt] | -0.0934 |
| NC(=O)N1c2ccccc2C=Cc2ccccc21 [Carbamazepine] | -0.553 |
| CN1CCC(=C2c3ccccc3C=Cc3ccccc32)CC1 [Cyproheptadine hydrochloride] | 1.01 |
| CC(=O)c1ccc(S(=O)(=O)NC(=O)NC2CCCCC2)cc1 [Acetohexamide] | -0.763 |
